Seven molecules from ChEMBL document CHEMBL2218924, “A broad activity screen in support of a chemogenomic map for kinase signalling research and drug discovery” (Biochem J, 2013) can be followed below.

Assay [1] addresses MAP kinase-activated protein kinase 2 (Homo sapiens) (UniProt P49137). Conditions: at 10 µM.
Assay [2] concerns the target Serine/threonine-protein kinase MARK1 (Homo sapiens) (UniProt Q9P0L2). Conditions: at 1 µM.
For assay [3] the target is unchanged. Conditions: at 10 µM.
The target of assay [4] is Dual specificity mitogen-activated protein kinase kinase 1 (Homo sapiens) (UniProt Q02750). Conditions: at 1 µM.
For assay [5] the target is unchanged. Conditions: at 10 µM.
For assay [6], the target named is Maternal embryonic leucine zipper kinase (Homo sapiens) (UniProt Q14680). Conditions: at 1 µM.
For assay [7] the target is unchanged. Conditions: at 10 µM.
In assay [8] the target is Misshapen-like kinase 1 (Homo sapiens) (UniProt Q8N4C8). Conditions: at 1 µM.
Assay [9] has the same target. Conditions: at 10 µM.
The target of assay [10] is T1, Dual specificity mitogen-activated protein kinase kinase 6 (Homo sapiens) (UniProt P52564).
T1 sequence (whole entry): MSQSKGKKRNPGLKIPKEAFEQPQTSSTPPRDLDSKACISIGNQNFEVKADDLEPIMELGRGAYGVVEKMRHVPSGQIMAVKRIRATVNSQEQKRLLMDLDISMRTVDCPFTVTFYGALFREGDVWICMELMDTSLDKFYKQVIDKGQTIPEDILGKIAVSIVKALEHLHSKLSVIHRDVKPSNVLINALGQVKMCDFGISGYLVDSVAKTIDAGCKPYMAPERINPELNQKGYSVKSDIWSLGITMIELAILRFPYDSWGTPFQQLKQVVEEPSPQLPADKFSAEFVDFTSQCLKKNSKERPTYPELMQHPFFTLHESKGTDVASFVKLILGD
Conditions: at 1 µM.

Assay [11] addresses T1, Dual specificity mitogen-activated protein kinase kinase 6 (Homo sapiens). Conditions: at 10 µM.
Assay [12] concerns the target T2, Dual specificity mitogen-activated protein kinase kinase 7 (Homo sapiens) (UniProt O14733).
T2 sequence (whole entry): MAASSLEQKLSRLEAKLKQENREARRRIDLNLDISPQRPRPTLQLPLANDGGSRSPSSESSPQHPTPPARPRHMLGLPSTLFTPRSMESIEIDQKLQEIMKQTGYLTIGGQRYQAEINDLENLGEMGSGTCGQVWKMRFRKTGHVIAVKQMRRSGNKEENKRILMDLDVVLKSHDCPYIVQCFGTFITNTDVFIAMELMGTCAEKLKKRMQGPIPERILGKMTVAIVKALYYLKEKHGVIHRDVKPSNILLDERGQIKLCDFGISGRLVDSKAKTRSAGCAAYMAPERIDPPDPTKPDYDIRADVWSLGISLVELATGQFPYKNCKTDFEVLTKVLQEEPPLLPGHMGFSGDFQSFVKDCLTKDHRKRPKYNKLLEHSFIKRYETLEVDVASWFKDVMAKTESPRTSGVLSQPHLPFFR
Conditions: at 1 µM.

In assay [13] the target is T2, Dual specificity mitogen-activated protein kinase kinase 7 (Homo sapiens). Conditions: at 10 µM.
Assay [14] has as its target Myosin light chain kinase, smooth muscle (Homo sapiens) (UniProt Q15746). Particulars: at 1 µM.
The target is the same in assay [15]. Particulars: at 10 µM.
Assay [16] concerns the target Mitogen-activated protein kinase kinase kinase 9 (Homo sapiens) (UniProt P80192). Particulars: at 1 µM.
Assay [17] shares this target. Particulars: at 10 µM.
Assay [18] has as its target Serine/threonine-protein kinase MRCK alpha (Homo sapiens) (UniProt Q5VT25). Conditions: at 1 µM.
The target of assay [19] is MAP kinase-activated protein kinase 3 (Homo sapiens) (UniProt Q16644). Conditions: at 10 µM.
Sequence of MAP kinase-activated protein kinase 3 (Homo sapiens) (Q16644 whole entry, looked up): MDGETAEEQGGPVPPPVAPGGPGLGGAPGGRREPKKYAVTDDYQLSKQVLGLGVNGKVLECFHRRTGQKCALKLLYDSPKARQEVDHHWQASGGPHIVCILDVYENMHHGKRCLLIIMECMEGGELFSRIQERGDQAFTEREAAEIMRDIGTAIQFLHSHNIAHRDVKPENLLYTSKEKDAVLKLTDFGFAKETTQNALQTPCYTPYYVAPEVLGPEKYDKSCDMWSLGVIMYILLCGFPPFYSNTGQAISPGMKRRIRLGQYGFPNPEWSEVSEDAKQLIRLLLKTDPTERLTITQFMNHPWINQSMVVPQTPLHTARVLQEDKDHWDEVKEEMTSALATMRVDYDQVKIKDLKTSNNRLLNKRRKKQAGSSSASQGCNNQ
Assay [20] concerns the target Serine/threonine-protein kinase MRCK alpha (Homo sapiens) (UniProt Q5VT25). Particulars: at 10 µM.

Sequence of Serine/threonine-protein kinase MRCK alpha (Homo sapiens) (Q5VT25 whole entry): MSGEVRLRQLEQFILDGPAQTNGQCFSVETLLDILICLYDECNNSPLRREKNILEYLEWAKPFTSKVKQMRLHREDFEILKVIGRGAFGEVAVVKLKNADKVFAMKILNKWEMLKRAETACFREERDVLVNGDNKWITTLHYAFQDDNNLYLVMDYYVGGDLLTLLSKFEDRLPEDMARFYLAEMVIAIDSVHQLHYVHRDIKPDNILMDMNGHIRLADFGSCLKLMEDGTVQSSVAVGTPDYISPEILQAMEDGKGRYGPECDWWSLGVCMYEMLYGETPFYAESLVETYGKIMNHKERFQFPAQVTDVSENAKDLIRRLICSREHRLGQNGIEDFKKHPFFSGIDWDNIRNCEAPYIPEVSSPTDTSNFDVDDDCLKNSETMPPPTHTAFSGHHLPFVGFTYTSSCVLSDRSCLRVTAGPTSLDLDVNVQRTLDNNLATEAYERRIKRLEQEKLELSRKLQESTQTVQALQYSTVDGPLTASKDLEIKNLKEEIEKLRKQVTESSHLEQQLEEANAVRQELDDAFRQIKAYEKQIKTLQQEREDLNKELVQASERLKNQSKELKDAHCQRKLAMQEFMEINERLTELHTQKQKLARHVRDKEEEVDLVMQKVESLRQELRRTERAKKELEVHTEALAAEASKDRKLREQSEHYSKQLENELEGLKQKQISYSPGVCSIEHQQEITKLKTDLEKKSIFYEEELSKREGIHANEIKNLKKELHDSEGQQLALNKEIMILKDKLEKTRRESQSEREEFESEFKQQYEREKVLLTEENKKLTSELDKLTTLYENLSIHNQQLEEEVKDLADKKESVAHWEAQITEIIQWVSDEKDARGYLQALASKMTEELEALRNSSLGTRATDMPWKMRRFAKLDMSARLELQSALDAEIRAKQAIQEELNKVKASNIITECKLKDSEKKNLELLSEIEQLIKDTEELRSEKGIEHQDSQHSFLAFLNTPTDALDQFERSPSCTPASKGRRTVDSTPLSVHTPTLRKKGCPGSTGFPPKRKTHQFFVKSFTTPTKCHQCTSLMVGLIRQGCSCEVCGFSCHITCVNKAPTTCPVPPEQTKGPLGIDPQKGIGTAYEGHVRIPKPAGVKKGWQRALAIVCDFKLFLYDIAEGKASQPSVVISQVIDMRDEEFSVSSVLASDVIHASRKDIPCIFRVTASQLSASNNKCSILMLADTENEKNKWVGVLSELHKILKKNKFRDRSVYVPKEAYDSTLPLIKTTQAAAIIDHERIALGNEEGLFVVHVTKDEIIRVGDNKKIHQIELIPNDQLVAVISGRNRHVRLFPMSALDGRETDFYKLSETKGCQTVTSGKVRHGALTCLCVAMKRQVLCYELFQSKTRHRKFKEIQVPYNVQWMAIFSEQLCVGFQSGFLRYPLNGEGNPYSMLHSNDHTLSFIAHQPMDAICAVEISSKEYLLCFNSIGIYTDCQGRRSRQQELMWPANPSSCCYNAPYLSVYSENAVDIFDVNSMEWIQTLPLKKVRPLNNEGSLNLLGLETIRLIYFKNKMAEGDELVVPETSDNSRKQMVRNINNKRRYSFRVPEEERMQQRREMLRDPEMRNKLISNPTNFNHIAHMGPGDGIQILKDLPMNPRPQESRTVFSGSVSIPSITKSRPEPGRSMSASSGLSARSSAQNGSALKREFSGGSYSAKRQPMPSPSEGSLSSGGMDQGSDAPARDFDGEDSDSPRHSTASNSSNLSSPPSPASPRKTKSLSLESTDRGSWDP
Sequence of Serine/threonine-protein kinase MARK1 (Homo sapiens) (Q9P0L2 whole entry, looked up): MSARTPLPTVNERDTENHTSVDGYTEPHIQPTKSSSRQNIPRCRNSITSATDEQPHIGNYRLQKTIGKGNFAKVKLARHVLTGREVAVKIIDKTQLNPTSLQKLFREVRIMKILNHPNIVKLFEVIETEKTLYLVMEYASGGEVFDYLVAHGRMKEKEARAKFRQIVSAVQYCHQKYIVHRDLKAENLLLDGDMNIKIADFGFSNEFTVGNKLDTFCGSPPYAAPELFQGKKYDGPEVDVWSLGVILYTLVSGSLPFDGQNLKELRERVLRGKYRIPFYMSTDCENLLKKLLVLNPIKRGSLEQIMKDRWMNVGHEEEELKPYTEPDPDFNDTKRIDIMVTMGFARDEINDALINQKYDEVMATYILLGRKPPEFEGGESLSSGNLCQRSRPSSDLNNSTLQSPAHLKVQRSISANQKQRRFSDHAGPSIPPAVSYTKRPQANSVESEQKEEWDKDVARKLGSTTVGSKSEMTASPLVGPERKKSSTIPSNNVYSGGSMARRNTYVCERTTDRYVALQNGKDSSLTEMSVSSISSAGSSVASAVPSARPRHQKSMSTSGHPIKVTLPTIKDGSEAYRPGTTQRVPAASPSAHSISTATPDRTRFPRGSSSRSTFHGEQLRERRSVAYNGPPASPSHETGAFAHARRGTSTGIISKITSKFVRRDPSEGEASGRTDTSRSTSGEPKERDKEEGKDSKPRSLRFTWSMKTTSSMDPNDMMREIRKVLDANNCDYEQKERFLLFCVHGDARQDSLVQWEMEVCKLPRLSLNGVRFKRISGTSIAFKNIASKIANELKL
Sequence of Myosin light chain kinase, smooth muscle (Homo sapiens) (Q15746 whole entry): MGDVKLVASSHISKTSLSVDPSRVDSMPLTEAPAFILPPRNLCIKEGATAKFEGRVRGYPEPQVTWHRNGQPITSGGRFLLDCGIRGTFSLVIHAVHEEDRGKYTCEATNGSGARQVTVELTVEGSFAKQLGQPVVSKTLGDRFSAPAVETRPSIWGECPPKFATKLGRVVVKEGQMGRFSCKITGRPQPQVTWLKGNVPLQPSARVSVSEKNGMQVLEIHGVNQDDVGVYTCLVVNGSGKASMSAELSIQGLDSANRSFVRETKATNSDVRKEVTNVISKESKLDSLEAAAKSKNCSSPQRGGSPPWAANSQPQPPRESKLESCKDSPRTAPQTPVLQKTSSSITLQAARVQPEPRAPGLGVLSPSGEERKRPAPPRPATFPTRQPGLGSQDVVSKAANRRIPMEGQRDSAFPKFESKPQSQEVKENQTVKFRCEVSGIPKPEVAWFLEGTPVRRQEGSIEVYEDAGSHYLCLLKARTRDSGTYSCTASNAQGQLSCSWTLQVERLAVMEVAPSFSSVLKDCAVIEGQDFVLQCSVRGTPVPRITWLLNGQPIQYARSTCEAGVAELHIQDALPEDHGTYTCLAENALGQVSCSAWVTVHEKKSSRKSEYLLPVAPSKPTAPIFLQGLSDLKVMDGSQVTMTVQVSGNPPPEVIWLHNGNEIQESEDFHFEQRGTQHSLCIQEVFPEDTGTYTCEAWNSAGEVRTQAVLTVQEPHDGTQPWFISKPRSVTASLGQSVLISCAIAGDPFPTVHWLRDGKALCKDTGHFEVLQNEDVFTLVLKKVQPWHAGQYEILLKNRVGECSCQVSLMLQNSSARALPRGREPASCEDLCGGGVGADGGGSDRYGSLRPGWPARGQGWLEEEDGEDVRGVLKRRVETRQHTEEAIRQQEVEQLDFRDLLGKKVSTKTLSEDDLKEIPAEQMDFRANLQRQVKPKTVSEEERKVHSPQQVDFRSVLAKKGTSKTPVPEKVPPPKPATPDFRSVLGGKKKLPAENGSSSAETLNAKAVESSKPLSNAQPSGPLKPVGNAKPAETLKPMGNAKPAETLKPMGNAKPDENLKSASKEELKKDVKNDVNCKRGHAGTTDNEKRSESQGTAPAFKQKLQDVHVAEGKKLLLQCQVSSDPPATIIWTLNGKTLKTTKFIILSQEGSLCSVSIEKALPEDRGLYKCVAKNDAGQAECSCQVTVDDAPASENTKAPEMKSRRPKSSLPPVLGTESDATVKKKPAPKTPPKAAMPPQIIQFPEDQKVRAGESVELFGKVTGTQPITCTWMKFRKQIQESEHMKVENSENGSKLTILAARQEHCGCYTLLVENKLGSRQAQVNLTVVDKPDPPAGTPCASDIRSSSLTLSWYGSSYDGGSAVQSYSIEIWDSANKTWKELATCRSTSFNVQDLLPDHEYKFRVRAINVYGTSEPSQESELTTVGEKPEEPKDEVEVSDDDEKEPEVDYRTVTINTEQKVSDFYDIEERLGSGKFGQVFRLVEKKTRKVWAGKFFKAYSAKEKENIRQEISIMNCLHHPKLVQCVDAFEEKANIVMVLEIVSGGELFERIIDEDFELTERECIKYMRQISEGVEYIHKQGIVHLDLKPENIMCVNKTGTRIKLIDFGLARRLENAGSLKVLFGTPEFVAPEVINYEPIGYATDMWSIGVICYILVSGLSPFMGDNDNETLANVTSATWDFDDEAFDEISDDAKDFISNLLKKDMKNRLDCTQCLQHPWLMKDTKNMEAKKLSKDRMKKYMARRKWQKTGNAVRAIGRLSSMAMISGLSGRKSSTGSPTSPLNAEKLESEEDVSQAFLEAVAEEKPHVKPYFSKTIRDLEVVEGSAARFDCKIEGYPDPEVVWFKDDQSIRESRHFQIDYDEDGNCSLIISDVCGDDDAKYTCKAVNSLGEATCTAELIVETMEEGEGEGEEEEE

On to `Nc1cccc(-c2cc3c(Oc4cccc(O)c4)ncnc3[nH]2)c1`, for which the residual activity was 82% in assay [1]; 51% in assay [2]; 11% in assay [3]; 94% in assay [4]; 102% in assay [5]; 73% in [6]. Besides, the residual activity was determined as 29% in [7]; 41% in assay [8]; 7% in assay [9]; 74% in assay [10]; 20% in [11]; 80% in assay [12]. Also, the residual activity in assay [13] turned out to be 70%; in assay [14] it was 85%; in assay [15], 25%; in assay [16], 7%; in [17] it was 1%; in [18] it was 123%.
Regarding `COc1ccc(OC)c2c(=S)c3ccccc3[nH]c12`, the residual activity in [19] was 89%; in assay [2], 87%; in [3], 74%; in assay [4], 114%; in [5] it was 110%; in assay [6], 102%. Also, the residual activity in assay [7] amounted to 84%; in assay [8] it was 108%; in [9] it was 94%; in assay [10], 112%; in [11], 96%; in assay [12] it was 81%. The residual activity was determined as 90% in [13]; 132% in assay [14]; 71% in [15]; 89% in [17]; 119% in assay [18]; 93% in assay [20].
For the molecule `CC(C)n1cnc2/c(=N/c3cccc(Cl)c3)nc(NCCO)[nH]c21`, the residual activity in assay [1] worked out at 92%; in assay [19], 116%; in assay [2], 50%; in [3], 26%; in assay [4], 81%; in [5] it was 91%. Also, the residual activity in assay [6] came out at 56%; in [7] it was 16%; in [8], 98%; in [9] it was 69%; in assay [10], 73%; in assay [11], 49%. Besides, the residual activity in assay [12] is 80%; in assay [13] it was 93%; in assay [14], 90%; in assay [15] it was 30%; in [16] it was 11%; in [17] it was 1%. Also, the results for the residual activity in [18] and in assay [20] were 108% and 98%, respectively.
For the molecule `Nc1ccc2ncnc(NCCc3ccc(Oc4ccccc4)cc3)c2c1`, the residual activity is 106% in assay [1]; 105% in assay [19]; 87% in assay [2]; 62% in [3]; 99% in assay [4]; 101% in assay [5]. Also, the residual activity in [6] stood at 63%; in assay [7], 40%; in assay [8], 101%; in assay [9], 82%; in [10], 90%; in [11], 82%. In addition, the residual activity is 73% in assay [12]; 96% in assay [13]; 104% in [14]; 64% in assay [15]; 80% in [17]; 131% in assay [18]. For the same molecule, the residual activity in [20] was 124%.
`O=C(Nc1cccc(Nc2cc(Nc3cccc(C(F)(F)F)c3)ncn2)c1)C1CC1`: the residual activity in assay [1] turned out to be 71%; in assay [19], 91%; in assay [2], 83%; in [3], 79%; in assay [4] it was 78%; in [5] it was 88%. Further, the residual activity in assay [6] turned out to be 89%; in assay [7], 89%; in [8] it was 105%; in [9] it was 97%; in assay [10], 76%; in [11] it was 66%. Also, the residual activity in [12] came out at 104%; in assay [13], 106%; in assay [14] it was 75%; in [15], 81%; in [16], 79%; in assay [17], 36%. In addition, the residual activity in assay [18] amounted to 92%; in assay [20], 115%.
For the molecule `COc1ccc(C(=O)Nc2sc3c(c2C(N)=O)CCCC3)cc1OC`, the residual activity in [1] worked out at 88%; in assay [19] it was 79%; in assay [2], 81%; in [3], 81%; in assay [4], 120%; in [5] it was 101%. Further, the residual activity in assay [6] was found to be 78%; in assay [7], 78%; in [8] it was 95%; in [9], 92%; in assay [10], 80%; in assay [11], 120%. Besides, the residual activity in assay [12] was determined as 90%; in assay [13], 73%; in assay [14], 80%; in assay [15] it was 66%; in [16] it was 90%; in assay [17] it was 96%. The residual activity in [18] was 92%; in assay [20], 85%.
Consider `CC(=O)c1ccc(N2CCOCC2)cc1O`, for which the residual activity came to 111% in assay [19]; 93% in [2]; 91% in assay [3]; 102% in assay [4]; 90% in [6]; 100% in assay [7]. In addition, the residual activity in assay [8] was 108%; in assay [9], 88%; in assay [10], 75%; in assay [11], 91%; in assay [12] it was 104%; in [13] it was 96%. Also, the residual activity is 83% in [14]; 85% in [15]; 89% in assay [16]; 97% in assay [17]; 105% in [18]; 92% in assay [20].
